Source: PubChem BioAssay (NCATS)
Records with an inconclusive call do not appear. Values without a mark were called inactive. Calls of active or inactive are those of the source. Calls come from the whole dose curve; as a rule, active = well fitted cell-killing curve with a large enough effect; inconclusive = small, poorly fitted or top-dose-only effect; inactive = flat fitted curve, though single readings scatter.

Assay: qHTS of pediatric cancer cell lines to identify multiple opportunities for drug repurposing: Primary screen for Rh18 cells (AID 1347102); note: nearly all actives have a fitted effect of over 65% in size
Settings: Rh18 rhabdomyosarcoma viability, CellTiter-Glo luminescence, 48 h; series mostly up to 46 µM; activity change, negative = cytotoxic: at the top concentration
Source text: Drug repurposing or repositioning has been offered as a strategy for drug development in oncology programs. This approach has special potential for childhood cancers and other rare or orphan diseases, where the expected return on new drug development has been a disincentive to pharmaceuticals.
In this project we exploit the poly-pharmacology of drugs to discover new indications via phenotypic screening of a panel of 19 well-characterized cell lines derived from solid tumors seen in children and adolescents. The goal is to identify approved drugs with previously unrecognized anticancer properties that has the potential to reveal new mechanisms and biological processes involved in carcinogenesis or drug resistance. We employed a titration-based paradigm (quantitative high-throughput screening or qHTS), where all compounds were tested at multiple concentrations for their effect on cell viability. Concentration-response curves (CRCs) were derived directly from the primary screen, and both potency and efficacy values were used to identify compounds with robust bioactivity profiles. We screened the NIH Chemical Genomics Center (NCGC) Pharmaceutical Collection (NPC) and Mechanism Interrogation Plate (MIPE) small molecule collections of approved and investigational compounds against these cell lines; and measured metabolically active cells after 48 hours of compound treatment as a proxy for cell viability.
Assay Submitter: Nathalia J. Martinez, National Center for Advancing Translational Sciences, National Institutes of Health, Rockville, MD, USA; email: natalia.martinez@nih.gov
[1] Shen, M et al. Quantitative high-throughput phenotypic screening of pediatric cancer cell lines identifies multiple opportunities for drug repurposing. Oncotarget 2017 Dec 19;9(4):4758-4772. PMID 29435139.
The cells were obtained from University of North Carolina (UNC), Pediatric Preclinical Testing Program (PPT), and Coriell Institute (CI).
qHTS cell viability assay:
Cells were assayed in growth media at a density of 500-1,000 cells/well. Five microliters of cells were dispensed into 1,536-well, white, solid-bottom, TC-treated plates (Greiner Bio One) using a multidrop dispenser and incubated at 37 degrees C, 5% CO2, under a humidified atmosphere for 5 hours. Twenty-three nanoliters of compounds and controls (neutral control DMSO or positive control bortezomib at final concentration of 2.3 µM) were subsequently transferred by Kalypsys pintool. For primary screens, the MIPE collection was tested at 11-point dilutions (final concentrations range from 0.78 nM to 46 µM) and the NPC collection at 8-point dilutions (final concentrations range from 0.59 nM to 46 µM). Compounds tested in follow-up screens were assayed at 11-point dilutions. Cells were incubated for 48 hours, followed by addition of 3 µL of CellTiter-Glo (Promega). After a 15 min incubation at room temperature, samples were analyzed for luminescence intensity using a ViewLux High-throughput CCD imager equipped with clear filters.
% is set by controls: 0 for no effect and ±100 for the full control effect; potency is the fitted concentration of half-maximal effect.

Row | SMILES | Potency | activity change, negative = cytotoxic
1 | CN1CCN(CCCN2c3ccccc3Sc3ccc(S(=O)(=O)N(C)C)cc32)CC1 | 23.7 µM (active) | –
2 | CC[C@@H](CO)NCCN[C@@H](CC)CO | – | -1.45%
3 | Nc1ccn([C@@H]2O[C@H](CO)[C@@H](O)C2(F)F)c(=O)n1 | – | 7.49%
4 | CCC(=O)c1c(O)cc(O)cc1O | – | 12.7%
5 | c1ccc(-c2ccc(C(c3ccccc3)n3ccnc3)cc2)cc1 (stereo not given) | – | -16.2%
6 | C=C(CC)C(=O)c1ccc(OCC(=O)O)c(Cl)c1Cl | – | 1.34%
7 | CN(C/C=C/c1ccccc1)Cc1cccc2ccccc12 | – | -24.7%
8 | O=C(O)CCCCC(=O)O | – | 14.2%
9 | CCn1cc(C(=O)O)c(=O)c2cnc(N3CCCC3)nc21 | – | 15.8% [at 9.22 µM]
10 | O=C1OC2(c3ccc(O)cc3Oc3cc(O)ccc32)c2ccccc21 | – | -8.1%
11 | Cc1ccc(Nc2c(F)cccc2Cl)c(CC(=O)O)c1 | – | 25.9%
12 | CN(C)CCOc1ccccc1Cc1ccccc1 | – | -25.3%
13 | CCCCCCc1ccc(O)cc1O | – | 0.944%
14 | COc1cc2c(cc1OC)[C@@H]1CC(=O)[C@@H](CC(C)C)CN1CC2 | – | 6.31%
15 | C[C@]12CCC(=O)C=C1[C@@H]1C[C@@H]1[C@H]1[C@@H]3[C@@H]4C[C@@H]4[C@@]4(CCC(=O)O4)[C@@]3(C)CC[C@@H]12 | – | -9.47%
16 | COC(=O)[C@@H]1CC2=CC(=O)CC[C@]2(C)[C@@]23O[C@@H]2C[C@@]2(C)[C@@H](CC[C@@]24CCC(=O)O4)[C@H]13 | – | 15.9%
17 | Cc1cccc(C)c1NC(=O)CN1CCN(CCCC(c2ccc(F)cc2)c2ccc(F)cc2)CC1 | – | 14.3%
18 | C[C@H]1[C@H](NC(=O)/C(=N/OC(C)(C)C(=O)O)c2csc(N)n2)C(=O)N1S(=O)(=O)O (stereo in doubt) | – | -1.15%
19 | CC(C)(C(=O)c1cccnc1)c1cccnc1 | – | -4.21%
20 | CCCCc1nc(Cl)c(CO)n1Cc1ccc(-c2ccccc2-c2nn[nH]n2)cc1 | – | 17.2%

Row | SMILES | Potency | activity change, negative = cytotoxic
21 | CCCCN1CCCC1C(=O)Nc1c(C)cc(C)cc1C (stereo not given) | – | 2.46%
22 | O=C(COc1ccc(Cl)cc1)N1CCN(Cc2ccc3c(c2)OCO3)CC1 | – | 0.923%
23 | CN1C(CCl)Nc2cc(Cl)c(S(N)(=O)=O)cc2S1(=O)=O (stereo not given) | – | 8.3%
24 | CC(=O)OCC(=O)NCCCOc1cccc(CN2CCCCC2)c1 | – | 16.8%
25 | CCCCS(=O)(=O)N[C@@H](Cc1ccc(OCCCCC2CCNCC2)cc1)C(=O)O | – | 2.18%
26 | Cc1cc(O)c(C(C)C)cc1Cl | – | 3.19%
27 | CCN(CC)CCNC(=O)COc1ccc(Cl)cc1 | – | 13.8%
28 | CCOC(=O)c1cccc(N)c1 | – | 9.51%
29 | C[C@]12C=CC(=O)C=C1[C@@H](F)C[C@@H]1[C@@H]2[C@@H](O)C[C@@]2(C)[C@H]1CC[C@]2(O)C(=O)CO | – | 14.8%
30 | C[C@@H]1C[C@H]2[C@@H]3CCC4=CC(=O)C=C[C@]4(C)[C@@]3(F)[C@@H](O)C[C@]2(C)[C@H]1C(=O)CO | – | 9.77%
31 | C[C@H](O)C(=O)Nc1c(I)c(C(=O)NC(CO)CO)c(I)c(C(=O)NC(CO)CO)c1I | – | 17.4%
32 | CCN(CC)CCOC(=O)C(c1ccccc1)C1CCCCC1 (stereo not given) | – | -26.8%
33 | COc1ccc(OC)c(C(O)CNC(=O)CN)c1 (stereo not given) | – | 13.6%
34 | CCCCOc1cc(C(=O)NCCN(CC)CC)c2ccccc2n1 | – | -12.9%
35 | CC1(C)O[C@@H]2C[C@H]3[C@@H]4C[C@H](F)C5=CC(=O)C=C[C@]5(C)[C@H]4[C@@H](O)C[C@]3(C)[C@]2(C(=O)CO)O1 | – | 4.17%
36 | CC1(C)O[C@@H]2C[C@H]3[C@@H]4CCC5=CC(=O)CC[C@]5(C)[C@@]4(F)[C@@H](O)C[C@]3(C)[C@]2(C(=O)CCl)O1 | – | 22.6%
37 | CCOC(=O)n1ccn(C)c1=S | – | -0.933%
38 | CNCC[C@@H](Oc1ccccc1C)c1ccccc1 | – | -6.41%
39 | COc1cc(N)c(Cl)cc1C(=O)NC1CCN(CCCOc2ccc(F)cc2)CC1OC (stereo not given) | – | -14.4%
40 | C#C[C@]1(O)CC[C@H]2[C@@H]3CCC4=CC(=O)CC[C@@H]4[C@H]3CC[C@@]21C | – | -6.02%
